Structures are written as SMILES. Where “and” joins values, the source holds several entries; their conditions need not be identical. Equal entries are not always repeated. Inconclusive results are not listed. The source holds several records for some structures; these can differ, active in one and inactive in another. Calls of active or inactive are those of the source. Calls follow the shape of the dose curve; as a rule, active = well fitted inhibition curve with a large enough effect in the signal ratio in the repeat runs; inconclusive = weak or mixed curves, or effect the other way; inactive = flat fitted curve, though single readings scatter; the % refers to the signal ratio.
% is scaled to controls: 0 for no effect and ±100 for the full control effect; potency is read from the fitted curve at half-maximal effect.

A short description of this test: qHTS assay for small molecule disruptors of the mitochondrial membrane potential (AID 720635). The settings on record: HepG2 mitochondrial membrane potential, Mito-MPS dye ratio; series mostly up to 83.2 µM; ratio activity, negative = MMP loss: at the top concentration. The source says:
U.S. Tox21 Program National Center for Advancing Translational Sciences [NCATS] NIH Chemical Genomics Center [NCGC] U.S. Environmental Protection Agency [EPA] National Institutes of Environmental Health Sciences [NIEHS] National Toxicology Program [NTP] U.S. Food and Drug Administration [FDA] Tox21 Assay Overview: Mitochondrial membrane potential (MMP), one of the parameters for mitochondrial function, is generated by mitochondrial electron transport chain that creates an electrochemical gradient by a series of redox reactions. This gradient drives the synthesis of ATP, a crucial molecule for various cellular processes. Measuring MMP in living cells is commonly used to assess the effect of chemicals on mitochondrial function. […] The dye accumulates in the mitochondria of healthy cells as aggregates, with red fluorescence. The mitochondrial potential collapses and the dye can no longer accumulate in the mitochondria and remains in the cytoplasm in monomers, with green fluorescence.
Tox21 Assay Protocol Summary: 2,000 HepG2 cells in 5 uL/well were dispensed into black, clear-bottom 1536-well plates using a Multidrop Combi (Thermo Scientific) dispenser. The assay plates were incubated overnight at 37C to allow cells to attach to the wells, followed by the transfer of 23 nL compound or DMSO vehicle by a pin tool (Kalypsys). The plates were incubated for 1 hr at 37C and 5% CO2, followed by the addition of 5 uL of 2X Mito-MPS dye (BD Biosciences) into each well using Flying Reagent Dispenser (Aurora Discovery) and then following 30 min incubation at 37C. Fluorescence intensity (490nm excitation and 535nm emission for monomers; and 540nm excitation and 590nm emissions for aggregates) was measured using an Envision plate reader.
For the compound `CCCN1C=CN(C)C1`, the “ratio activity, negative = MMP loss” value was -10.2% [at 95.3 µM] (inactive). Still for that read-out and setting: with `[O-]/[N+](=N\O)c1ccccc1` the figure was 6.41% (inactive). Turning to `CN1CCOCC1`, the Potency result was “inactive”. Same read-out and setting: the result for `O=C(O)CCCC(=O)O` reads “inactive”. Regarding `CCO[Si](CCCNC(N)=O)(OCC)OCC`, the “ratio activity, negative = MMP loss” value was 15.4% (inactive). Take `CC/C(=C(/CC)c1ccc(O)cc1)c1ccc(O)cc1`: the Potency was 7.5 µM (active) and 6.06 µM (active) and 10.9 µM (active). Still for that read-out and setting: with `O=C(O)c1cc(=O)[nH]c(=O)[nH]1` the entry was “inactive”.

On to `[Na+]`, for which the “ratio activity, negative = MMP loss” value is 12.4% (inactive). `CC(=O)Oc1c(C)c(C)c2c(c1C)CC[C@@](C)(CCC[C@H](C)CCC[C@H](C)CCCC(C)C)O2`: the Potency result was “inactive”. As to `CCCCCCC(C)O` (stereo not given), the “ratio activity, negative = MMP loss” value is 13.9% (inactive). Still for that read-out and setting: the result for `C=CC(=O)OCCCC` reads 14.8% [at 95.3 µM] (inactive); that for `ClC/C=C/CCl`, -23.9% [at 95.3 µM] (inactive).

Consider `O=[Se](O)O`, for which the Potency was 8.64 µM (active) and inactive. Same read-out and setting: with `COC(=O)CC(=O)OC` the entry was “inactive”. Take `CC1(C)O[C@@H]2C[C@H]3[C@@H]4C[C@H](F)C5=CC(=O)C=C[C@]5(C)[C@@]4(F)[C@@H](O)C[C@]3(C)[C@]2(C(=O)CO)O1`: the “ratio activity, negative = MMP loss” value is 15% (inactive).

Regarding `O=S1(=O)CCCO1`, the Potency entry was “inactive”. On the same count and under the same terms, with `c1ccc2ncccc2c1` the entry was “inactive”. For `NC[C@H](O)c1ccc(O)c(O)c1`, the “ratio activity, negative = MMP loss” value is -12.9% (inactive). Same read-out and setting: with `C1COCCN1` the figure was 11.7% [at 95.3 µM] (inactive); with `OC[C@H]1O[C@@H]2O[C@H]3[C@H](O)[C@@H](O)[C@@H](O[C@H]4[C@H](O)[C@@H](O)[C@@H](O[C@H]5[C@H](O)[C@@H](O)[C@@H](O[C@H]6[C@H](O)[C@@H](O)[C@@H](O[C@H]7[C@H](O)[C@@H](O)[C@@H](O[C@H]1[C@H](O)[C@H]2O)O[C@@H]7CO)O[C@@H]6CO)O[C@@H]5CO)O[C@@H]4CO)O[C@@H]3CO`, -4.88% (inactive). Take `O=C(O)CCCCCCCCCCCC(=O)O`: the Potency entry is “inactive”.

Regarding `Nc1ccc(O)c(N)c1`, the Potency is 10.8 µM (active) and 4.86 µM (active). With `Brc1nc2ccccc2s1`, the “ratio activity, negative = MMP loss” value is -8.2% (inactive). Take `Cc1ccc2c(c1)C(=O)OC2=O`: the Potency entry is “inactive”.

Take `C1CN(SSN2CCOCC2)CCO1`: the Potency was 61.1 µM (active). For `CC(=O)OC(C)C`, the “ratio activity, negative = MMP loss” value is 16% (inactive). Take `COC(=O)c1ccc(C)cc1`: the “ratio activity, negative = MMP loss” value is 13.3% (inactive). On to `CC1(C)OC(=O)NC1=O`, for which the Potency entry was “inactive”. With `C=CCOC(=O)C(=C)C`, the “ratio activity, negative = MMP loss” value was 12.3% (inactive). For `CC(C)=CCO`, the Potency entry is “inactive”. Consider `Nc1ccc(N)c(Cl)c1`, for which the Potency is 3.85 µM (active) and 27.3 µM (active). The same measure, in the same setting: with `CCCCCCOCCOCCO` the entry was “inactive”; with `C[N+](C)(C)CCO`, “inactive”; with `Cc1ccc([N+](=O)[O-])c(C)c1`, “inactive”.

`CCCCCCCCCCCCCO`: the Potency result was “inactive”. Regarding `Cc1ccc(S(=O)(=O)NCl)cc1`, the “ratio activity, negative = MMP loss” value is 5.72% (inactive).

As for `Clc1ccc(Sc2cc(Cl)c(Cl)cc2Cl)cc1`, the Potency was 1.68 µM (active) and 864 nM (active).

As to `C=C[C@H]1CN2CC[C@H]1C[C@H]2[C@H](O)c1ccnc2ccc(OC)cc12`, the Potency entry was “inactive”. Still for that read-out and setting: the result for `C=CCCCCCCCCCC` reads “inactive”. Still for that read-out and setting: with `COc1ccc(-c2coc3cc(O)cc(O)c3c2=O)cc1` the figure was 3.09 µM (active) and 6.86 µM (active).

(Values after PubChem BioAssay (Tox21).)
